From PubChem
ALOX15B inhib – qHTS Assay for Inhibitors of 15-hLO-2 (15-human lipoxygenase 2); Polyunsaturated fatty acid lipoxygenase ALOX15B (Homo sapiens), O15296; purified 15hLO-2, xylenol orange hydroperoxide absorbance; Potency, µM (top dose mostly 57.1 µM), inactives show at the top dose activity change, negative = inhibition, actives largely listed as inhibitors; actives 0.56% (n = 110,000); AID 881, 2007; also: nearly all actives have a fitted effect of over 60% in size
Target sequence (O15296 whole entry, looked up): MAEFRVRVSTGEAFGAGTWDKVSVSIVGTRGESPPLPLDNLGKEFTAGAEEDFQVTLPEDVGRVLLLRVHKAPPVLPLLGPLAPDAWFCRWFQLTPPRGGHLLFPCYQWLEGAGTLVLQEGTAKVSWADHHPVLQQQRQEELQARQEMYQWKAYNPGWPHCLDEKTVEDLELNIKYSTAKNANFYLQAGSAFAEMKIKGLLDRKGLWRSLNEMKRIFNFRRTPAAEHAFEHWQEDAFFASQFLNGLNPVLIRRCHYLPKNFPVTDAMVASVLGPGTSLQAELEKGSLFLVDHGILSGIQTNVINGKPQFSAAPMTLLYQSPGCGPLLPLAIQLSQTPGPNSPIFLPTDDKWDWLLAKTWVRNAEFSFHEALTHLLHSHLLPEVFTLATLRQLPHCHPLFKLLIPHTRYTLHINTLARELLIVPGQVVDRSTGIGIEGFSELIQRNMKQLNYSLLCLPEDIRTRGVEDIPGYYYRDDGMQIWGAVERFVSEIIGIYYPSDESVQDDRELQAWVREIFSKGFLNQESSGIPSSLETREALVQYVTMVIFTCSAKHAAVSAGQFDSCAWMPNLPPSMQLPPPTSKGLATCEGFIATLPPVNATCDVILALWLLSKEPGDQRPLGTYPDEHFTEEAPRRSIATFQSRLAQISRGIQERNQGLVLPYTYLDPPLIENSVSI
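Purified human 15hLO-2 (50 nM) preincubated 15 min with compound, then 45 uM arachidonic acid for 90 min at RT in 25 mM Hepes pH 7.5, 0.01% Triton X-100. Hydroperoxide detected by Fe-xylenol orange; 573/405 nm absorbance ratio.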
12-hLO inh – qHTS Assay for Inhibitors of 12-hLO (12-human lipoxygenase); Polyunsaturated fatty acid lipoxygenase ALOX12 (Homo sapiens), P18054; purified 12-hLO, xylenol orange hydroperoxide absorbance; Potency, µM (top dose mostly 57.1 µM), for the others: top-dose activity change, negative = inhibition, hits mostly inhibitors; actives 0.12% (n = 150,000); AID 1452, 2008; also: nearly all actives have a fitted effect of over 55% in size
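Purified human 12hLO (150 nM), preincubated 15 min with compound, then 40 uM arachidonic acid for 30 min, room temperature, Hepes pH 7.0 with 0.01% Triton X-100. Hydroperoxide detected by ferrous iron/xylenol orange; 573/405 nm absorbance ratio gives reaction progress.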
* marks the source's active call; other numbers are inactive results; ? = inconclusive; nt = no result shown; ! = not active in a repeat; [ ] = remark or other dose. Many of the other results were omitted from the sample, so hits are more common in it than they were. Calls follow the shape of the dose curve; as a rule, active = well fitted curve in the direction sought with a large enough effect; inconclusive = small, poorly fitted or top-dose-only effect, or another doubt; inactive = no such curve, though single readings can be large; an effect the other way counts as inactive or inconclusive. % is scaled to controls: 0 for no effect and ±100 for the full control effect; potency is read from the fitted curve at half-maximal effect.

SMILES | ALOX15B inhib | 12-hLO inh
N=c1c(C(=O)NC2CCCC2)cc2c(=O)n3ccccc3nc2n1C1CCCC1 | -16% | 32µM*
Cc1ccc(NCc2ccccc2OCc2ccccc2F)cc1 | 5% | -7%
CC(=O)N1CCC2(CC1)CCN(c1ccccn1)CC2 | 1% | 0%
N#CC1=C2SCC(O)(c3ccccc3)N2C(=O)CC1c1cccs1 (centres undefined) | -14% | -19%
CCn1c(NC(=O)C2CCCCC2)nc2ccccc21 | nt | 12%
CC(C)C1=Nc2cccc3cccc(c23)N1 | 10µM* | -3%
O=C1/C(=C/c2ccccc2)[C@@H](NC2CCCCC2)c2ccccc21 | -7%[11.4 µM] | -9%[11.4 µM]
CS(=O)(=O)N1CCC[C@@]2(CCN(C(=O)Nc3cccc(F)c3)C2)C1 | -6% | 1%
CC1=NOC(=O)/C1=C\c1ccc(-c2ccc(Cl)cc2Cl)o1 | 7.9µM* | -29%
CCCC(=O)NC(=S)Nc1ccc(NC(=O)c2cccs2)cc1 | -8% | -3%
O=[N+]([O-])c1ccc(S(=O)(=O)Cc2ccccc2)c([N+](=O)[O-])c1 | -19%[11.4 µM] | -5%[11.4 µM]
CCc1c2c(nc3cccc(SC)c13)COC2 | 4% | -6%
Cc1ccc2c(=O)c3ccccc3n(CCCN)c2c1C | 24%[0.0915 µM] | 2%[0.00818 µM]
CCOc1ccc(CNc2ccc(N3CCCC3)cc2)cc1 | 5µM* | -29%
S=C(NNc1ccnc2cc(Cl)ccc12)Nc1ccccc1Cl | nt | -16%
C[C@@]12CCC(=O)C=C1CC[C@H]1[C@@H]2[C@@H](O)C[C@]2(C)[C@@H]1CC[C@@]2(O)C(=O)COC(=O)C1CCCC1 | -7%[11.4 µM] | 5%[11.4 µM]
O=C(Nc1cccc(F)c1)N1CC[C@@]2(CCCN(C(=O)c3cccc(F)c3)C2)C1 | -3% | 3%
N#Cc1c(-c2cccnc2)c2c([nH]c1=S)CCCC2 | 20µM* | -19%
Nc1nc(N2CCCCC2)nc(N(c2ccccc2)c2ccccc2)n1 | 2% | -6%
O=C(Nc1ccccc1)N1CC[C@@]2(CCCN(C(=O)c3ccncc3)C2)C1 | 6% | 1%
Oc1cccc(Nc2ccccc2)c1 | -26% | -3%
COc1ccc2[nH]cc(CCNc3ncnc4ccc(-c5ccoc5)cc34)c2c1 | 3% | nt
COC(=O)CSC1=NS(=O)(=O)c2ccccc21 | ? | 1%
COc1ccc(OC)c(C2C=C(C34CC5CC(CC(C5)C3)C4)NC(=S)N2)c1 (centres undefined) | nt | 7.1µM*
CCCC[C@@H]1C[C@H]1C(NC(=O)c1ccccc1)c1ccc(-c2ccccc2)cc1 (some centres undefined) | 12% | -2%
SMILES | ALOX15B inhib | 12-hLO inh
COc1ccc(OC)c(N=C2C(=O)Nc3ccccc32)c1 | 3% | 4%
CCCCC(C)(O)C/C=C/[C@H]1[C@H](O)CC(=O)[C@@H]1CCCCCCC(=O)O (some centres undefined) | nt | 14%
CCOC(=O)CCCNC(=O)N1CCc2nc(-c3ccccc3)c3c(c2C1)CO[C@@H](C)C3 | nt | 1%[11.4 µM]
O=C(CSC1=NS(=O)(=O)c2ccccc21)Nc1ccccc1 | 13µM* | 3%
COc1cc(OC)cc(C(=O)NCCNC(=O)c2ccccc2)c1 | 8% | -2%
CC(C)c1ccc(O)c(O)c(=O)c1 (tested in a mixture with another compound) | 4µM* | ?
N#CC1=C2SCN(c3ccccc3)CN2C(=O)CC1c1c(Cl)cccc1Cl (centres undefined) | 7.9µM* | 28µM*
C[C@@H](CCC(=O)O)C(=O)O | 0%[11.4 µM] | 1%[11.4 µM]
COc1ccc(OC)c(C2CC(=O)N3CN(c4ccccc4F)CSC3=C2C#N)c1 (centres undefined) | 32µM* | 32µM*
CC(=O)OC1CC2C(C)(C)C(=O)[C@@H]3OC3[C@@]2(C)C2CC[C@]3(C)C(=CC(=O)OC3c3ccoc3)[C@]12C (some centres undefined) | -4% | 5%
N#CC1=C2SCN(c3ccccc3)CN2C(=O)CC1c1ccccc1Cl (centres undefined) | 7.9µM* | ?
C=CC[C@](C)(O)c1ccccc1 | nt | -2%
OCCN(CCO)c1nc(N2CCCCC2)c2nc(N(CCO)CCO)nc(N3CCCCC3)c2n1 | 20µM*! | -2%
COc1ccc(C(=O)N2CCC3(CC2)CN(C(=O)Nc2ccccc2)C3)cc1 | 0% | -3%
Cc1c(C(=O)NC(=S)Nc2ccccc2N2CCCC2)cccc1[N+](=O)[O-] | nt | -5%
CC1CCN(S(=O)(=O)c2ccc(NC(=O)N3c4ccccc4Sc4ccccc43)cc2)CC1 | -28% | -1%
Cn1c(=O)c2[nH]c(CCCCC(=O)O)nc2n(C)c1=O | -4%[11.4 µM] | -4%[11.4 µM]
Cc1ccc(S(=O)(=O)NNc2nc3ccccc3nc2C(F)(F)F)cc1 | 7.9µM* | ?
CCOC(=O)CN1C(=O)S/C(=C/c2ccc(N3CCCCC3)o2)C1=O | -21% | -5%
CC(=O)Nc1ccc(N/C=C/C(=O)c2ccco2)cc1 | 1% | -10%
CCOC(=O)c1c(C)nc2c(c1-c1cc(OC)ccc1OC)C(=O)c1ccccc1-2 | 9% | 2%
O=c1c(-c2ccc3c(c2)OCCO3)coc2cc(O)cc(O)c12 | 3% | ?
Cc1ccc(S(=O)(=O)OC2CCN(C)CC2)cc1 | -10%[11.4 µM] | 2%[11.4 µM]
O=C(NCCCc1ccccc1)c1cccs1 | -5% | 3%
CCOC(=O)c1cc(-c2ccc(/C=C3/C(=O)NC(=O)C(C#N)=C3C)o2)ccc1Cl | 25µM* | -20%
SMILES | ALOX15B inhib | 12-hLO inh
CC(C)c1cc(Nc2cccc(O)c2)cc(C(C)C)c1O | 13µM* | ?
O=C(O)[C@H]([C@H]1NCCS1)N1C(=O)c2ccccc2C1=O | 2%[11.4 µM] | 0%[11.4 µM]
CC(C)(C)C(=O)NC(=S)NCCc1ccccc1 | 13µM* | 13µM*
Clc1ccc(NNc2ccnc3cc(Cl)ccc23)cc1 | 16µM* | -6%
N#C/C(=C\c1ccc(O)c(O)c1)C(=O)NCCc1ccccc1 | -24% | ?
COc1cccc(C2C(C#N)=C(N)Oc3cc(C)[nH]c(=O)c32)c1OC (centres undefined) | -3% | -6%
CCOC(=O)C1=C(Cc2ccc(OC)cc2)C(=O)c2ccccc2C1=O | 13µM* | -21%
C[C@H]1Cc2c(-c3ccccc3)nc3c(c2CO1)CN(S(=O)(=O)c1ccc2c(c1)OCCN2C)CC3 | nt | 6%[11.4 µM]
NC[C@@H]1O[C@H](O[C@@H]2[C@H](O[C@@H]3O[C@H](CO)[C@@H](O)[C@@H]3O)[C@@H](O)[C@@H](N)C[C@H]2N)[C@@H](N)[C@H](O)[C@@H]1O | 6%[25.6 µM] | -2%[25.6 µM]
CC1=C(C(=O)OCc2ccccc2)C(c2ccc(Cl)cc2)NC(=O)N1CCCCCC(=O)O (centres undefined) | -17% | -4%
COc1ccc(-c2cc([C@H](O)[C@@H]3CCCCN3)c3ccccc3n2)cc1 | 24%[11.4 µM] | -5%[11.4 µM]
CCn1c(NC(=S)Nc2ccccc2)nc2ccccc21 | 25µM* | ?
CS(=O)(=O)N1N=C(c2ccco2)CC1c1ccccc1 (centres undefined) | nt | 9%
C/C(=N\Nc1nc2ccccc2s1)c1cccs1 | nt | 13µM*
Cc1cccc(C2=NN(c3ccccc3)[C@H](CO)[C@H]2C)c1 | ? | -5%[0.00818 µM]
CC1(C)CC(NC(=O)c2ccccc2Cl)CC(C)(C)N1 | 7% | -5%
